The source of these data is PubChem BioAssay (NCI).

Assay in all cases: NCI-60 one-dose screen, 48 h (100 = growth as untreated, 0 = no growth, -100 = all killed)
The subject of one experiment is A549/ATCC NSCLC. Particulars: 10 µM unless noted.
The next experiment deals with COLO 205 colon. Particulars: 10 µM.
The next experiment relates to MALME-3M melanoma. Particulars: 10 µM unless noted.
Another experiment has as its system RXF 393 renal. The following applies: 10 µM unless noted.
The subject of the next experiment is UACC-257 melanoma. The following applies: 10 µM unless noted.
Another experiment has as its system HT29 colon. The following applies: 10 µM unless noted.
In another experiment the test system is U251 CNS. The following applies: 10 µM unless noted.
In the next experiment the test system is SN12C renal. The following applies: 10 µM unless noted.
The subject of the next experiment is UO-31 renal. The following applies: 10 µM unless noted.
Another experiment relates to CAKI-1 renal. Particulars: 10 µM unless noted.
The next experiment concerns A498 renal. Particulars: 10 µM unless noted.
The next experiment deals with HL-60(TB) leukemia. Particulars: 10 µM unless noted.
The next experiment deals with OVCAR-8 ovarian. The following applies: 10 µM unless noted.
A further experiment concerns OVCAR-4 ovarian. Particulars: 10 µM unless noted.
Another experiment deals with SK-OV-3 ovarian. The following applies: 10 µM unless noted.
For the next experiment, the system named is HS 578T breast. Particulars: 10 µM unless noted.
The test system of a further experiment is T-47D breast. The following applies: 10 µM unless noted.
Another experiment relates to BT-549 breast. The following applies: 10 µM.
The subject of the next experiment is MDA-MB-435 melanoma. The following applies: 10 µM unless noted.
In the next experiment the test system is SK-MEL-2 melanoma. The following applies: 10 µM unless noted.

SMILES strings stand for the structures. This is part of a sample that, as a whole, favours compounds with a hit. Of some 83,000 tested, about 20% had one in any assay.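 96-well plates, one dose, 48 hours. Percent growth reported; active if below 10.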 Unmarked numbers belong to inactive results. The source made the active and inactive calls.

Regarding `CC(=O)O[C@H]1C[C@H](O[C@H]2[C@@H](O)C[C@H](O[C@H]3[C@@H](O)C[C@H](O[C@H]4CC[C@@]5(C)C(CCC6C5C[C@@H](O)[C@]5(C)[C@@H](C7=CC(=O)OC7)CC[C@]65O)C4)O[C@@H]3C)O[C@@H]2C)O[C@H](C)[C@H]1O[C@@H]1O[C@H](CO)[C@@H](O)[C@H](O)[C@H]1O` (some centres not stated), the growth was -100% (active) with A549/ATCC NSCLC; -74.2% (active) in the experiment with COLO 205 colon; -36% (active) in the experiment with MALME-3M melanoma; -53.8% (active) in the experiment with RXF 393 renal; -100% (active) in the experiment on UACC-257 melanoma; -86% (active) in the experiment on HT29 colon. The growth with U251 CNS is -100% (active); in the experiment on SN12C renal it was -38.9% (active); in the experiment with UO-31 renal it was -80.1% (active); with CAKI-1 renal, -94.4% (active); in the experiment on A498 renal it was -19.5% (active); with HL-60(TB) leukemia, -46.4% (active). Besides, the growth in the experiment with OVCAR-8 ovarian is -92.6% (active); with OVCAR-4 ovarian it was -70.4% (active); in the experiment on SK-OV-3 ovarian, -97.4% (active); in the experiment with HS 578T breast it was 2.41% (active); with T-47D breast it was -19% (active); with BT-549 breast, -91% (active). Further, the growth with MDA-MB-435 melanoma was -97.9% (active).

`N#[N+]c1nc2nc(N)[nH]c(=O)c2[nH]1`: the growth in the experiment with A549/ATCC NSCLC was 89.8%; with COLO 205 colon it was 103%; in the experiment on MALME-3M melanoma, 107%; in the experiment with RXF 393 renal it was 111%; with UACC-257 melanoma it was 88.8%; in the experiment with HT29 colon it was 104%. Further, the growth in the experiment with U251 CNS was 91.5%; with SK-MEL-2 melanoma it was 101%; in the experiment with SN12C renal it was 99.9%; in the experiment with UO-31 renal it was 72%; with A498 renal it was 107%; in the experiment with HL-60(TB) leukemia it was 100%. Further, the growth with OVCAR-4 ovarian was 105%; in the experiment on SK-OV-3 ovarian it was 94.2%; with HS 578T breast, 92.9%; in the experiment on T-47D breast, 100%; in the experiment on MDA-MB-435 melanoma, 100%.

As to `ClCCN(CCCl)c1ccc(/C=C\c2ccnc3ccccc23)cc1`, the growth with A549/ATCC NSCLC was 71%; with COLO 205 colon it was 88.8%; in the experiment on MALME-3M melanoma, 74.4%; in the experiment on RXF 393 renal, 99%; in the experiment with UACC-257 melanoma, 47.1%; in the experiment with U251 CNS it was 76.4%. The growth was 75.7% with SN12C renal; 70.8% with UO-31 renal; 68.2% in the experiment on A498 renal; 46.8% with HL-60(TB) leukemia; 82.3% in the experiment on OVCAR-4 ovarian; 101% in the experiment with SK-OV-3 ovarian. The growth in the experiment on HS 578T breast is 89.9%; with T-47D breast it was 63.1%; with BT-549 breast it was 70.5%; in the experiment with MDA-MB-435 melanoma it was 76%.
